Measured values reported in PubChem BioAssay (NCATS).
Inconclusive results are not listed. Where a call stands in place of a potency, no number is given. Calls of active or inactive are those of the source. Calls follow the shape of the dose curve; as a rule, active = well fitted curve in the direction sought with a large enough effect; inconclusive = small, poorly fitted or top-dose-only effect, or another doubt; inactive = no such curve, though single readings can be large; an effect the other way counts as inactive or inconclusive.

Tests used:
[1] = molecular target: Aldehyde dehydrogenase, mitochondrial (Homo sapiens) (UniProt P05091); assay: qHTS for Inhibitors of the Aldehyde Dehydrogenase Family (ALDH2) Primary screen (AID 2061308); also: nearly all actives have a fitted effect of over 55% in size
[2] = molecular target: Retinaldehyde dehydrogenase 3 (Homo sapiens) (UniProt P47895); assay: qHTS for Inhibitors of the Aldehyde Dehydrogenase Family (ALDH1A3) Primary screen (AID 2061315)

SMILES | Potency [1] | Potency [2]
CCN(CC)CCn1c(-c2ccccc2)nc2c(NCCO)nc(C)nc21 | inactive | inactive
O=C(OCC#CCSc1nnc(-c2cccc3ccccc23)o1)c1ccc(F)cc1F | inactive | inactive
Fc1ccc(-c2ccc(Nc3nc(-c4ccncc4)nc4ccccc34)cc2F)c(F)c1 | inactive | inactive
Cc1ccc(-c2csc(NC(=O)c3ccncc3NS(=O)(=O)c3ccc(C)cc3)n2)cc1 | inactive | inactive
N#Cc1cccc(NC(=O)Nc2nnc(-c3ccncc3)s2)c1 | inactive | inactive
CCCn1c(C)nc2c(N(CCN(C)C)Cc3ccccc3)nc(C)nc21 | inactive | inactive
Nc1nc2c(c(N3CC[C@@H](N)C3)n1)CCCc1ccccc1-2 | inactive | inactive
O=C(Nc1ccc(Cl)c(C(F)(F)F)c1)Nc1cccc(-c2ccncc2)n1 | inactive | inactive
C=CCNc1oc(-c2ccc(Cl)cc2)nc1C#N | inactive | inactive
Cc1ccc(OCCn2c(CCNC(=O)c3ccc(C)cc3)nc3ccccc32)cc1 | inactive | inactive
Cc1ccc(OCCn2c(CCNC(=O)c3cccc(Br)c3)nc3ccccc32)cc1 | inactive | inactive
Cc1ccc(S(=O)(=O)Nc2cnccc2C(=O)Nc2ccncc2)cc1 | inactive | inactive
CC(C)(C)OC(=O)NCCOCCOCCOc1ccc(-c2no[n+]([O-])c2C#N)cc1 | inactive | inactive
CC1=C(C(=O)Nc2ccc(Cl)cc2)C(c2ccccc2Br)N=C(Nc2nc3ccccc3o2)N1 (stereo not given) | inactive | inactive
Cn1c2cc(B(O)O)sc2c2cnn(Cc3ccccc3F)c(=O)c21 | inactive | inactive
